Compound activity (PubChem BioAssay)
NALP1 yeast inh = blocks the NALP1 inflammasome reconstituted in yeast; S. cerevisiae NALP1/ASC/caspase-1 growth, X-gal OD620, 72 h; inhibition, % at 10 µM; 0.61% of 280,000 active; in the data active = inhibition mostly above about 24%, no sharp cut-off; inactive = mostly below about 32%
Yeast superoxide = yeast age-related superoxide inhibition as caloric restriction mimetic. S. cerevisiae aged cells, superoxide DHE fluorescence; hits give low values. superoxide response (% of plate mean), % at 10 µM. 0.18% of 330,000 active;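 active = superoxide response under a set limit, about three screen SD below normal, cut at about 65% in these data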;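 also: yeast aged for seven days with compound at 30 °C before DHE staining; 100% = average MFI of all compound-treated wells on the plate with controls excluded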
NR3A LBD binder = NR3A (human) ligand-binding domain modulation. NR3A LBD differential scanning fluorimetry, Tm shift; 0% = protein alone, 100% = glycine-bound protein. Tm shift relative to glycine control, % at 25 µM. AID 1259313. 2.5% of 340,000 active;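 active = melting temperature shift of at least 10% of the positive control shift, at one fixed dose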
UBC13 polyUb = human UBC13 polyubiquitination inhibition | P61088 | AID 485273 | UBC13 polyubiquitin chain formation, TR-FRET | inhibition, % at 20 µM | 0.47% of 330,000 active; in the data active = inhibition above about 45%, passing the limit was not always enough; inconclusive = no clear call, values can overlap the other calls
Target sequence (P61088 whole entry, looked up): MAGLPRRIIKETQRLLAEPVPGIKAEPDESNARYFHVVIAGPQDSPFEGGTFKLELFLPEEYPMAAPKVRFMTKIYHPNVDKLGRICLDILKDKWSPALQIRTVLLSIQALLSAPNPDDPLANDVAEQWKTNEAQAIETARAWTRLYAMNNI
dFosB act = mouse delta FosB homodimer activation | purified delta FosB, TAMRA-CDK5 oligo fluorescence polarization; percent of positive-control signal above neutral wells | activation, % at 25 µM | 0.99% of 340,000 active;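 active = mean activation above about 17%, with every replicate also reaching it, limit read from the data, passing the limit was not always enough; inconclusive = only one of the two conditions met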
Target sequence (P13346 whole entry, looked up): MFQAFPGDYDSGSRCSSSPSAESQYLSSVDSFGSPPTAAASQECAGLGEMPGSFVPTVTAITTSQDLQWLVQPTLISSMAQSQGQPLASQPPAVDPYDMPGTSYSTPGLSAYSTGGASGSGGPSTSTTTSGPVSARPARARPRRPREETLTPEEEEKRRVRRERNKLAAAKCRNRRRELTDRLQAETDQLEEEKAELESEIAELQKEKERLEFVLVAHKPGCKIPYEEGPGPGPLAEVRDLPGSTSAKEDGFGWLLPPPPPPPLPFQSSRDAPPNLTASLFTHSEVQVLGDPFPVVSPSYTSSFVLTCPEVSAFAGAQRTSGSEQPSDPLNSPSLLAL
Active calls of the source: *; ? = inconclusive; / = no result shown. Sampled rows, rich in hits. Any-hit rate of the full collection: about 4.3%.

SMILES	NALP1 yeast inh	Yeast superoxide	NR3A LBD binder	UBC13 polyUb	dFosB act
CCOC(=O)c1c(-c2ccccc2)cn2ccccc12	25*	108	2	13	2
COCCCNC(=O)/C(C#N)=C/c1c(N2CCN(c3ccccc3)CC2)nc2ccccn2c1=O	20	105	-2	6	-12
CCc1ccc2[nH]c3nc(N/N=C/c4cccc(O)c4)nnc3c2c1	4	103	18*	-23	13
Nc1c2c(nc3ccc(Br)cc13)N(C1CCCCC1)CC2	36	92	/	44	/
CCOCCCn1c(=NC(=O)c2cccs2)c(C#N)cc2c(=O)n3ccccc3nc21	14	122	1	-4	-2
O=C(CCCCn1c(=O)c2ccccc2n(Cc2ccc(Cl)cc2)c1=O)NCc1ccco1	25	103	14*	13	-4
ClC(Cl)(Cl)c1nc2ccccc2n2nncc12	37*	102	-2	0	-1
COc1ccc(CNC(=O)C(=O)NCc2cccnc2)cc1	28*	95	-1	1	-2
Cc1[nH]c(=O)nc(SCc2cccc(Cl)c2)c1C#N	-1	103	-4	3	-8
CCOc1ccc(C(=O)Nc2ccc(Cl)cn2)cc1Cl	1	97	25*	2	?
Cc1ccc(C(=O)Nc2ccc(C(=O)N/N=C/c3ccc(C)o3)cc2)cc1	5	105	15*	-10	5
COCCNC(=O)CSc1nc2ccccc2c(=O)n1CCC(=O)N1CCN(c2ccccc2)CC1	11	104	0	9	-1
O=C(/C=C\c1ccco1)Nc1nc(-c2ccc3ccccc3c2)cs1	16	104	25*	-2	7
COc1ccc(C2C(C(=O)Nc3ccccc3)=C(C)N=C3SCC(=O)N32)cc1 (stereo not given)	15	104	1	3	2
NC(=O)Cn1c(O)c(N=NC(=O)CNC(=O)/C=C/c2ccccc2)c2ccccc21	12	100	-1	-10	18*
CNC(=O)NC(=O)CSc1ccc(S(=O)(=O)N(C)C2CCCCC2)cn1	/	/	1	-1	-4
COc1ccc2ccccc2c1/C=N/NC(=O)c1nnn(-c2nonc2N)c1CN(C)C	27	100	0	-7	-1
CN(Cc1ccccc1)C(=O)c1ccc(NC(=O)Cc2ccc(NC(=O)C3CCN(C(=O)CCc4ccccc4)CC3)cc2)cc1	/	/	13*	/	-2
NC(=O)C1CCCN(C(=O)c2ccc(-c3cccc(Cl)c3Cl)o2)C1 (stereo not given)	/	/	1	5	-23
COc1ccc(S(N)(=O)=O)cc1C(=O)OCCCC(=O)c1ccccc1	/	98	0	1	-3
COc1ccc(NC(=O)c2ccc(C)cc2)cc1	6	97	42*	3	2
O=C(CCCN1C(=O)/C(=C/c2cccs2)SC1=S)NNC(=O)c1ccccc1O	22	107	12*	-9	6
COc1cc(CNC2CCCC2)cc(Cl)c1OCc1ccc(F)cc1	36	93	-3	27	-2
CCC(CC)NC(=O)C1CCN(S(=O)(=O)c2cccs2)CC1	33*	120	1	-14	-6
CCOC(=O)Cc1csc(NC(=O)COc2cc(C)cc(C)c2)n1	3	91	-11	-4	-11
SMILES	NALP1 yeast inh	Yeast superoxide	NR3A LBD binder	UBC13 polyUb	dFosB act
COc1ccc(-n2nc(C)cc2N)cc1	-12	99	-1	2	5
COc1ccc(/C=N/NS(=O)(=O)c2ccc(F)cc2)cc1COc1cc(F)ccc1[N+](=O)[O-]	4	103	11*	-14	5
Cc1ccc(S(=O)(=O)Nc2ccc(-c3nc4cc(NS(=O)(=O)c5ccc(C)cc5)ccc4o3)cc2)cc1	34	/	/	/	/
O=S(=O)(CCNC1CC1)NC1CCCCC1	/	/	0	/	0
COc1ccc(-c2ccnc(SCC(=O)c3ccc(OC)c(OC)c3)n2)cc1	25	91	14*	-5	-6
Fc1ccc(CSc2nnc(-c3ccncc3)o2)cc1	10	92	0	5	0
O=C(Nc1nc2ccc(Br)cc2s1)c1ccco1	18	112	4	12	-3
Cc1ccc(-c2noc(CCC(=O)Nc3ccc(C)cn3)n2)cc1	24	91	11*	0	0
CNC(=O)c1ccc(Nc2nnc(-c3ccc(O)cc3)c3ccccc23)cc1	9	105	0	-6	?
COc1ccc(CNC(=O)Cn2ncn3cccc3c2=O)cc1	3	89	/	4	/
O=[N+]([O-])c1ccc(N/N=C\c2cccnc2)nc1	16	95	-1	6	3
Cc1ccc(NC(=O)c2nc[nH]c2C(=O)NCCN(CCNC(=O)c2[nH]cnc2C(=O)Nc2ccc(C)cc2)CCNC(=O)c2[nH]cnc2C(=O)Nc2ccc(C)cc2)cc1	/	75	16*	-5	48*
CCCCn1c(N)c(N(CC(C)C)C(=O)C2CCCN(C(=O)c3ccc(Cl)cc3)C2)c(=O)[nH]c1=O (stereo not given)	/	104	-4	2	-8
CCCNC(=S)N1CCN(c2nc(-c3ccc(C)cc3)cs2)CC1	-8	97	12*	2	-7
O=C(NC1CC2CCCC(C1)N2C(=S)Nc1ccccc1)C1CC1 (stereo not given)	-5	107	0	2	1
O=C(O)c1ccccc1C(=O)Nc1nc(-c2ccc3ccccc3c2)cs1	18	132	-9	-18	1
COc1ccc(Cl)cc1NC(=O)c1cc(-c2ccco2)on1	8	97	1	-4	10
CCOc1ccc2nc(N3CCOCC3)nc(C)c2c1	35	94	-1	6	-5
O=[N+]([O-])c1ccc(-c2ccn[nH]2)o1	67*	115	-2	-8	2
COc1ccc(NC(=O)CSc2cc(C)nc3c(-c4ccccc4)cnn23)cc1	-14	89	64*	-4	-5
Oc1c(C=C2N=c3ccccc3=N2)sc(=S)n1-c1ccc2ccccc2c1	/	108	17*	-26	14
O=C(CN1CCOCC1)Nc1nc(-c2ccccc2Cl)cs1	3	94	-3	2	2
CNc1nc(N/N=C/c2cc([N+](=O)[O-])ccc2F)nc(Nc2ccccc2)n1	/	/	5	/	94*
O=C(CCC(=O)c1ccc(F)cc1)Nc1cccc(S(=O)(=O)Nc2cccc(Cl)c2)c1	26	80	28*	-5	?
Cn1c(CN2CCN(CCO)CC2)c(C#N)c2ccccc21	-2	94	-1	6	-7
Cc1sc2ncnc(N/N=C/c3ccc(O)cc3)c2c1C	-25	89	35*	-5	-11
Cc1ccc(C(=O)N/C(=C\c2ccco2)C(=O)NCCN2CCOCC2)cc1C	6	107	0	-10	5
Oc1ccc(N=Cc2ccc(O)c(O)c2)cc1	-19	90	-1	-30	-14
O=C(Nc1ccc(F)cc1)Nc1nnc(Cc2ccccc2)s1	17	103	-3	-12	10
Cc1ccc(-c2c(C(=O)N/N=C/c3ccsc3)nnn2-c2nonc2N)cc1	17	75	10	-6	-13
